# TDP1 cell noCPT: qHTS for Inhibitors of human tyrosyl-DNA phosphodiesterase 1 (TDP1): qHTS in cells in absence of CPT | DT40 Tdp1-/- hTDP1 cells, no CPT, ATP luminescence, 48 h | Potency, µM (top dose mostly 46.2 µM), for the others: top-dose activity change, negative = growth inhibition, actives largely listed as inhibitors | 15% of 420,000 active | AID 686978, 2013; further: potency means the concentration at half of the fitted maximal effect; on the % scale 0 is the no-effect control and ±100 the full control effect; nearly all actives have a fitted effect of over 55% in size
#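 Seeded 400 DT40-hTDP1 cells/well (vehicle DMSO, no 20 nM CPT); pinned compounds; ≥48 hr at 37 °C; CellTiter-Glo luminescence as viability measure.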
# TGFb inhibitor: inhibitors of TGF-b signaling. HepG2 CAGA-GFP TGF-b/SMAD3 reporter, GFP fluorescence, 18 h; TGF-beta stimulated, 500 pg/mL final. Potency, µM (highest dose often 46.1 µM), for the others: at the top dose activity, negative = inhibition, most hits filed as inhibitors. 1.2% of 410,000 active; further: potency means the concentration at half of the fitted maximal effect; on the % scale 0 is the no-effect control and ±100 the full control effect; nearly all actives have a fitted effect of over 65% in size
#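 HEPG2 CAGA-GFP reporter cells (1000/well, DMEM with 1% FBS) received compounds, then recombinant TGF-beta at 500 pg/mL final for 18 hours at 37 degrees C. Per-cell GFP summed per well was normalised to unstimulated and stimulated DMSO controls before curve fitting.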
# IL-1B inflam inh: inflammasome signaling inhibition, IL-1 beta readout; THP-1 LPS/ATP IL-1B secretion, AlphaLISA, 16 h; hits give low values; activity change, % at 57.5 µM; 4.7% of 360,000 active; in the data active means activity change below about -50%; inconclusive means mostly about -30% to -49%; further: on the % scale 0 is the no-effect control and ±100 the full control effect
#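 THP-1 cells pretreated 1 hr with compounds (up to 57.5 uM final), then stimulated with LPS (250 ng/mL final) plus ATP (1.25 mM final); secreted IL-1B measured by AlphaLISA after 16 hr, decreased signal indicating inhibition.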
# HepG2 tox: kills HepG2 cells in TGF-b inhibitor counter-screen; HepG2 CAGA-GFP viability, ATP luminescence, 18 h; Potency, µM (doses to about 46.1 µM), for inactives: at the highest dose activity change, negative = cytotoxicity, actives largely listed as cytotoxic; AID 588856; 0.76% of 410,000 active; further: potency means the concentration at half of the fitted maximal effect
#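 CellTiter-Glo luminescence gave cytotoxicity after 18 hours at 37 degrees C. The cells were HepG2 CAGA-GFP in 1% FBS DMEM, stimulated with 500 pg/mL TGF-beta after compound addition. %Activity was normalised to no-cell wells (complete cell-killing) and DMSO (no toxicity), and curves were fitted and classified.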
# TDP1 cell CPT: growth inhibition of DT40 Tdp1-/-;hTDP1 cells with camptothecin (screen for TDP1 inhibitors); 12% of 420,000 active; AID 686979; Potency, µM (highest dose often 46.2 µM), inactives show top-dose activity change, negative = growth inhibition, hits mostly inhibitors; chicken DT40 Tdp1-/-;hTDP1 cells + 20 nM CPT, ATP luminescence, 48 h; further: potency means the concentration at half of the fitted maximal effect; on the % scale 0 is the no-effect control and ±100 the full control effect; nearly all actives have a fitted effect of over 55% in size
#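 Cell growth measured by CellTiter-Glo luminescence after a minimum 48 h, 37 C compound exposure with 20 nM CPT in Tdp1-knockout DT40 cells stably expressing hTDP1, seeded 400/well; qHTS titration format.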
# TDP1 block: TDP1 (human) enzyme inhibition. Q9NUW8. recombinant TDP1, AlphaScreen DNA substrate cleavage. Potency, µM (titrated, usually from 130 µM), for the others: at the highest dose activity change, negative = inhibition, usual class: inhibitors. 0.28% of 350,000 active. AID 485290; further: potency means the concentration at half of the fitted maximal effect; on the % scale 0 is the no-effect control and ±100 the full control effect; nearly all actives have a fitted effect of over 40% in size
# Target sequence (Q9NUW8 whole entry, looked up): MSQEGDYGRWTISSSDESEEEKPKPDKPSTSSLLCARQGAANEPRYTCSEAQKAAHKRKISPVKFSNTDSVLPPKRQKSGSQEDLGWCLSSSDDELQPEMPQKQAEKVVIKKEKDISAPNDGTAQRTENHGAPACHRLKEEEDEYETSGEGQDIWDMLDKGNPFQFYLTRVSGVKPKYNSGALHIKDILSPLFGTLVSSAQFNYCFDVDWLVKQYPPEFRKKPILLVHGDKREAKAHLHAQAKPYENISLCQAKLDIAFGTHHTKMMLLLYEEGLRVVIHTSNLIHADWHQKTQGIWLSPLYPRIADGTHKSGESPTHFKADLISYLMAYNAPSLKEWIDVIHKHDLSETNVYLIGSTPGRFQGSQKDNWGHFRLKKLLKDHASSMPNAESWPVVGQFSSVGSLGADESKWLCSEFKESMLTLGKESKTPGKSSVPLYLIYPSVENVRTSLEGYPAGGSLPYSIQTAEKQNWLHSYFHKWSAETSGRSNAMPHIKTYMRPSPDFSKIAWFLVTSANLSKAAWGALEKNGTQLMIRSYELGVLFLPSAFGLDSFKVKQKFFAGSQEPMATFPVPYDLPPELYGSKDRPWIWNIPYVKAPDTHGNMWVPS
#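 Recombinant E. coli-expressed Tdp1 (1 nM) preincubated with compound 15 min at RT, then 5'-biotin/3'-phosphotyrosine-FITC DNA substrate (15 nM) added for 5 min. AlphaScreen beads (10 ug/ml) added, 10 min RT; tyrosine-FITC cleavage read as signal loss.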
# Numbers without * were called inactive; u = inconclusive; x = not tested or not shown; ! = a repeat was not active; [ ] = another dose, or the depositor's remark. The list is not random: actives were taken first. Their share in the collection is about 19%. Unless noted, the call rests on the fitted dose curve; in most records, active means well fitted curve in the direction sought with a large enough effect; inconclusive means small, poorly fitted or top-dose-only effect, or another doubt; inactive means no such curve, though single readings can be large; an effect the other way counts as inactive or inconclusive.
SMILES,TDP1 cell noCPT,TGFb inhibitor,IL-1B inflam inh,HepG2 tox,TDP1 cell CPT,TDP1 block
CC(C)C1C(=O)N2CCCC2[C@]2(O)O[C@@](NC(=O)[C@@H]3C=C4c5cccc6[nH]cc(c56)C[C@H]4N(C)C3)(C(C)C)C(=O)N12 (stereo partly drawn),u,x,x,x,9.4µM*,10%[56.1 µM]
CCN1C(=O)/C(=C/c2ccc(N(CC)CC)cc2OC)C(=O)NC1=S,-17%,20%,-55*,3%,u,1%
NCC(=O)c1ccc2ccccc2c1,-15%,11%,x,-17%,-6%,x
CC(C)(C)NCC(O)c1ccccc1Cl (stereo not drawn),-4%,x,x,x,-3%,9%[56.1 µM]
CCCCCCC[n+]1ccc(-c2cc[n+](CCCCCCC)cc2)cc1,0.65µM*,-8%,-5,-40%,0.65µM*,1%
NC(Cc1ccc(Cl)cc1)c1csc(Nc2ccccn2)n1 (stereo not drawn),13µM*,u,-66*,-106%,15µM*,x
CCC(=NC(C)c1ccccc1)c1c(O)n(C)c(=O)n(C)c1=O (stereo not drawn),7.3µM*,-10%,-26,-17%,21µM*,6%
CCC(c1nnnn1Cc1ccccc1)N1CCC(n2c(=O)[nH]c3ccccc32)CC1 (stereo not drawn),4.6µM*,u,-5,-15%,5.8µM*,x
O=P(N1CCCCCC1)(N1CCCCCC1)N1CC1,-14%,1%,2,7%,u,x
O=c1[nH]c(=S)n(CCC2=CCCCC2)c(O)c1C=NC1CCN(Cc2ccccc2)CC1,u,-33%,0,5%,21µM*,1%
O[C@@H](Cc1ccncc1)C(Cl)(Cl)Cl,-24%,x,x,x,-4%,13%[56.1 µM]
O=C(c1ccccc1)N1CCN(c2ccccc2)CC1,23µM*,8%,-7,-13%,-24%,x
O=C(CNC(=O)c1cccc(S(=O)(=O)N2CCc3ccccc32)c1)Nc1ccccc1Br,u,-24%,u,-12%,u,x
N[C@H](CCCCCP(=O)(O)O)C(=O)O,0%,x,x,x,-6%,-4%[56.1 µM]
Cc1cnc2c(C(=O)O)c(Cl)ccc2c1,x,x,x,x,x,9%
CN1CCc2cc3c(cc2[C@@H]1[C@@H]1OC(=O)c2c1ccc1c2OCO1)OCO3,x,x,x,x,x,16%[21 µM]
COc1nc(NC2CCCCC2)nc(NC(C)(C)C)n1,12µM*,10%,u,-15%,u,x
Cc1cc(OC(=O)N(C)C)nc(SCc2c(Cl)cccc2Cl)n1,u,-27%,-6,8.9µM*,-29%,-4%
[S]=[Sb](=[S])[S][Sb](=[S])=[S],0%,x,x,x,5%,x
c1ccc(P(c2ccccc2)c2ccccc2)cc1,x,x,x,x,x,18%
CCNC(=O)C1CCCN(Cc2ccc3ccccc3c2Br)CC1 (stereo not drawn),u,14%,-2,-13%,u,x
O=C1NCCN(Cc2cccc(Oc3ccccc3)c2)C1CC(=O)N1CCCCC1 (stereo not drawn),-24%,u,-4,-26%,5%,3%
NC(N)=Nc1ccc2[nH]c3c(c2c1)C[C@@]1(O)[C@H]2Cc4ccc(O)c5c4[C@@]1(CCN2CC1CC1)[C@H]3O5,4.6µM*,14µM*!,u,-53%,2.3µM*,11%
COc1ccc(C2=NCC(=S)Nc3ccc(Cl)cc32)cc1Cl,21µM*,8%,22,4%,u,0%
Cc1nc2ccccc2c(=O)n1-c1ccc(-c2ccccc2)cc1,u,1%,5,-10%,u,x
SMILES,TDP1 cell noCPT,TGFb inhibitor,IL-1B inflam inh,HepG2 tox,TDP1 cell CPT,TDP1 block
C[C@H]1CN([C@@H](C)CO)C(=O)c2cc(NC(=O)C3CCCCC3)ccc2O[C@H]1CN(C)Cc1ccc(-c2ccccc2)cc1,u,u,-6,-19%,u,3%
O=C1NC(=O)N(c2cccc(Cl)c2)C(=O)/C1=C\c1ccc(Sc2nc3ccccc3[nH]2)o1,u,-20%,-11,-9%,u,x
Cc1cccc(NC(=O)CSc2ccc(-c3ccco3)nn2)c1,29µM*,-39%,0,-3%,u,2%
CN1C(=O)N(C)C(=O)C2(Cc3cc(NC(=O)c4ccc(F)cc4)ccc3N3CCCC32)C1=O (stereo not drawn),u,2%,-1,-1%,u,3%
COP(=S)(OC)Oc1ccc([N+](=O)[O-])c(C)c1,x,x,x,x,x,10%
CCOC(=O)c1c(C)n(Cc2ccccc2)c2ccc(OCC(O)CNC(C)(C)C)cc12 (stereo not drawn),18µM*,u,-96*,18µM*,u,x
O=S1(=O)N(Cc2ccccc2)CCCN1Cc1ccc(F)cc1Cl,u,-12%,x,-30%,u,x
COC(=O)C1=C(c2ccc(OCc3ccccc3)cc2)C[C@@H]2CC[C@H]1N2C(=O)NCCCCc1ccccc1,18µM*,-16%,-25,-18%,u,x
Cc1nn(Cc2ccccc2)c(C)c1C=C1C(=O)NC(=O)NC1=O,-2%,11%,-106*,-9%,7%,0%
N[C@@H](Cc1cc(I)c(O)c(I)c1)C(=O)O,u,0%,27,-1%,-12%,0%
O=C(NCCSc1c(-c2ccc(F)cc2)[nH]c2ccccc12)c1ccc(S(=O)(=O)N2CCOCC2)cc1,4.1µM*,u,x,-31%,5.2µM*,6%
COc1ccc(/C=C/C(=O)N2CC3C[C@@H](C2)Cn2c3cccc2=O)cc1OC,-4%[9.04 µM],x,x,x,17%[9.04 µM],5%

# Screens (PubChem)
